Records with an inconclusive call do not appear. Activity calls are given as the source filed them. Unless noted, calls follow the shape of the dose curve; as a rule, active = well fitted curve in the direction sought with a large enough effect; inconclusive = small, poorly fitted or top-dose-only effect, or another doubt; inactive = no such curve, though single readings can be large; an effect the other way counts as inactive or inconclusive.
How the values were obtained:
[1] = Validation of Assay for Modulators of Lamin A Splicing (AID 1459; active = well fitted curve in the direction sought with a large enough effect in the signal ratio; the % refers to the signal ratio;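 also: cells exposed to compound for two days before reading; 0% is about no effect; ratio rise marks activators and ratio drop marks inhibitors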)
Summary of the method: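 Dual-reporter HeLa S3 line (lamin A-EGFP minigene, DsRed2) treated with compounds 48 hrs, 0.5% DMSO final. Endpoint: EGFP/DsRed2 total intensity ratio from laser-scanning microplate cytometry.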

[2] = target: DNA repair nuclease/redox regulator APEX1 (Homo sapiens) (UniProt P27695); assay: qHTS Validation Assay for Inhibitors of the Human Apurinic/apyrimidinic Endonuclease 1 (APE1) (AID 1705; also: potency is read from the fitted curve at half-maximal effect;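 as to activity change, negative = inhibition: TAMRA fluorescence gain over two minutes as APE1 cuts a quenched THF abasic duplex; % is scaled to controls: 0 for no effect and ±100 for the full control effect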)
Chain of DNA repair nuclease/redox regulator APEX1 (Homo sapiens) (P27695 whole entry, looked up): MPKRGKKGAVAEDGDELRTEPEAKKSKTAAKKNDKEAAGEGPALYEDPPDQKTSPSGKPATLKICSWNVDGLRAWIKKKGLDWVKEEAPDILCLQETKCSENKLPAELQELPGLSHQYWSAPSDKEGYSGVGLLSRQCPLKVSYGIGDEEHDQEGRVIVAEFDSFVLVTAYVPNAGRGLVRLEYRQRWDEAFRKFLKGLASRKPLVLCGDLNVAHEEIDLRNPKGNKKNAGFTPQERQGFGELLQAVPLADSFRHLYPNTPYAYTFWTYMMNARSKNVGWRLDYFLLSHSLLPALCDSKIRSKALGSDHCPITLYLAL
Summary of the method: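 Substrate: 50 nM final fluorophore/quencher THF-abasic duplex. Enzyme preincubated with compounds 15 min, RT. Progress derived from fluorescence difference, third minus first kinetic read.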

[3] = Counterscreen for APE1 Inhibitors: Fluorescent Dye Displacement Validation Assay (AID 1707); also: potency is read from the fitted curve at half-maximal effect;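 as to activity change, negative = inhibition: plate controls were ThO with dsDNA and no compound for no effect and ThO without dsDNA for full effect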
Summary of the method: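 Loss of Thiazole Orange fluorescence marks promiscuous DNA binders. The dye (250 nM) is mixed with 50 nM abasic-site dsDNA in pH7.5 Tris buffer containing MgCl2, then compounds are added and emission is read once.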

[4] = target: Endonuclease 4 (Escherichia coli (strain K12)) (UniProt P0A6C1); assay: Counterscreen for APE1 Inhibitors: qHTS Validation Assay for Inhibitors of Endonuclease IV (AID 1708); also: % is scaled to controls: 0 for no effect and ±100 for the full control effect
Summary of the method: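 Enzyme (2 nM) + compound, 15 min RT; add 50 nM TAMRA/BHQ-2 THF-site dsDNA; kinetic read ex525/em598, 3 reads/60 s; activity = read 3 − read 1. Buffer Tris pH 7.5, 50 mM NaCl, 2 mM MgCl2, DTT, Tween-20.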

[5] = qHTS for differential inhibitors of proliferation of Plasmodium falciparum line 3D7 (AID 1876);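 also: parasite growth measured after three days of culture; 0% = vehicle wells and -100% = reference inhibitor wells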
[6] = qHTS for differential inhibitors of proliferation of Plasmodium falciparum line Dd2 (AID 1882); settings: Potency: Plasmodium falciparum Dd2 proliferation inhibition;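 also: plate controls were DMSO vehicle for no effect and 0.29 µM artemisinin for full effect; nearly all actives have a fitted effect of over 65% in size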
Summary of the method: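 SYBR Green DNA fluorescence (ex 485, em 535 nm) after overnight lysis quantifies parasite growth; compound exposure lasted 72 h at 37 C on infected red cells at 2.5% hematocrit, 0.3% parasitemia (final). Artemisinin 0.29 uM and vehicle wells define normalization.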

[7] = target: Ferritin light chain (Equus caballus) (UniProt P02791); assay: qHTS Validation Assay for Identification of Novel General Anesthetics (AID 2323); also: % is scaled to controls: 0 for no effect and ±100 for the full control effect
Chain of Ferritin light chain (Equus caballus) (P02791 2-175 limits assumed): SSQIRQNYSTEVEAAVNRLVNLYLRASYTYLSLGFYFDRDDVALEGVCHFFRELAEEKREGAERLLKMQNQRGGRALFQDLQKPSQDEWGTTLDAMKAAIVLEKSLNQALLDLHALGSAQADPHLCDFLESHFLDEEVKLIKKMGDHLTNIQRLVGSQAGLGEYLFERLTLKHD
Summary of the method: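 Normalized fluorescence response, scaled between free 1-AMA and 1-AMA/apoferritin complex, fitted to a four-parameter Hill equation for concentration-effect values. Binding mix: 10 uM horse-spleen apoferritin, 50% saturated 1-AMA in PBS; read 380/535 nm after 10 min.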

[8] = target: ATP-dependent DNA helicase Q1 (Homo sapiens) (UniProt P46063); assay: qHTS Validation Assay for Inhibitors of RecQ-Like Dna Helicase 1 (RECQ1) (AID 2353); also: potency is read from the fitted curve at half-maximal effect;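 as to activity change, negative = inhibition: plate controls were DMSO vehicle for no effect and enzyme-free control for full effect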
Summary of the method: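 RECQ1T1 50 nM; forked duplex (20 bp + 30-nt ss tails) 200 nM, ATP 2 mM final; pH 8.0, 2 mM MgCl2, 2.5 ug/ml poly(dI-dC); 15 min compound preincubation; discontinuous kinetic read over 2 h at RT.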

[9] = Validation screen for small molecules that induce DNA re-replication in MCF 10A normal breast cells (AID 463097); also: 0% is about no effect; nearly all actives have a fitted effect of over 60% in size
Summary of the method: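 Following 48 hr compound incubation (37 C, 5% CO2), MCF 10A cells receive Hoechst for 40 min at 37 C. Nuclei are then scanned (excitation 405 nm, emission 500-530 nm) for total fluorescence intensity.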

[10] = Quantitative high throughput screen for delayed death inhibitors of the malarial parasite plastid, 96 hour incubation (AID 488745);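 also: luciferase-expressing P. falciparum in erythrocytes at 2% hematocrit and 0.1% parasitemia; % is scaled to controls: 0 for no effect and ±100 for the full control effect; nearly all actives have a fitted effect of over 70% in size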
Summary of the method: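 Readout is firefly luciferase luminescence from an integrated reporter in P. falciparum; lower signal marks inhibited growth. Cultures at 2% hematocrit and 0.1% parasitemia were treated with compound across two generations (96 h, 37 C, 5% CO2).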

[11] = Quantitative high throughput screen for delayed death inhibitors of the malarial parasite plastid, 48 hour incubation (AID 488752); also: % is scaled to controls: 0 for no effect and ±100 for the full control effect; nearly all actives have a fitted effect of over 65% in size
Summary of the method: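 First, compound was pinned into RPMI 1640 medium containing 0.5% Albumax. Next, reporter-parasite-infected erythrocytes were added to 2% hematocrit and 0.1% parasitemia. After 48 h at 37 C under 5% CO2, luciferase detection reagent was added and luminescence read.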

[12] = target: M-phase phosphoprotein 8 (Homo sapiens) (UniProt Q99549); assay: qHTS Validation Assay for Inhibitors for MPP8 Chromodomain Interactions with Methylated Histone Tails (AID 488949);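 also: 50 nM MPP8 with 50 nM peptide preformed then compounds added for 30 min; AlphaScreen signal from MPP8 chromodomain bound to biotinylated H3K9me3 peptide; top concentration of the series differs between compounds; % is scaled to controls: 0 for no effect and ±100 for the full control effect; nearly all actives have a fitted effect of over 55% in size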
Chain of M-phase phosphoprotein 8 (Homo sapiens) (Q99549 whole entry, looked up): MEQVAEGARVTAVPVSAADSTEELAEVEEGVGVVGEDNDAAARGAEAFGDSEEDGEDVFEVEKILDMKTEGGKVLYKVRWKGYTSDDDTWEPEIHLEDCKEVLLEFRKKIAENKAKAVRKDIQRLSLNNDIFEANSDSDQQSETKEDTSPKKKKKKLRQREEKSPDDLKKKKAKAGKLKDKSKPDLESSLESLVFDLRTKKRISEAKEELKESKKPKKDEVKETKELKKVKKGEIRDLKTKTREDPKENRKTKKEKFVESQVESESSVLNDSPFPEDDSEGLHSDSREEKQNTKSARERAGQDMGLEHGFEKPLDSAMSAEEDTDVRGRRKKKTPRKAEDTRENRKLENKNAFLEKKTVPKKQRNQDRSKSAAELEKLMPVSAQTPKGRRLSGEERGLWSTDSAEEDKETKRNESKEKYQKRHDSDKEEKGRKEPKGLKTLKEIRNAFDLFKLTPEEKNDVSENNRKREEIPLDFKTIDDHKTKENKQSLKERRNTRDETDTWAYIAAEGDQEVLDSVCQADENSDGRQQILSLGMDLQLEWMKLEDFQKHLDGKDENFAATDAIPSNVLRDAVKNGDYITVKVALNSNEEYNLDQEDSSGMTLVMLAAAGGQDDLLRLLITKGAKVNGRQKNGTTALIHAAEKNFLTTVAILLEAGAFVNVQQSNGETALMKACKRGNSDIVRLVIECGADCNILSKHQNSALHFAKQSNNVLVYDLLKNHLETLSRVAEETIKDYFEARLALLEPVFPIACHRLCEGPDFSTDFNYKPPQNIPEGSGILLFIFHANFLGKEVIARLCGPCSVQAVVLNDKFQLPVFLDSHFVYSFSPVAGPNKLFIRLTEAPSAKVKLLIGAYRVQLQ
Summary of the method: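 Chemiluminescent proximity assay: histidine-tag capture via nickel acceptor beads, biotin peptide via streptavidin donor beads. Protein and peptide each at 50 nM, pH 7.4, with 30 min incubations at room temperature for complex formation, compound exposure and bead binding.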

[13] = target: Transient receptor potential cation channel subfamily V member 1 (Homo sapiens) (UniProt Q8NER1); assay: HTS Assay for Compounds that Act as Enhancers of the Vanilloid Receptor 1 (AID 488979); also: 0% is about no effect
Chain of Transient receptor potential cation channel subfamily V member 1 (Homo sapiens) (Q8NER1 whole entry, looked up): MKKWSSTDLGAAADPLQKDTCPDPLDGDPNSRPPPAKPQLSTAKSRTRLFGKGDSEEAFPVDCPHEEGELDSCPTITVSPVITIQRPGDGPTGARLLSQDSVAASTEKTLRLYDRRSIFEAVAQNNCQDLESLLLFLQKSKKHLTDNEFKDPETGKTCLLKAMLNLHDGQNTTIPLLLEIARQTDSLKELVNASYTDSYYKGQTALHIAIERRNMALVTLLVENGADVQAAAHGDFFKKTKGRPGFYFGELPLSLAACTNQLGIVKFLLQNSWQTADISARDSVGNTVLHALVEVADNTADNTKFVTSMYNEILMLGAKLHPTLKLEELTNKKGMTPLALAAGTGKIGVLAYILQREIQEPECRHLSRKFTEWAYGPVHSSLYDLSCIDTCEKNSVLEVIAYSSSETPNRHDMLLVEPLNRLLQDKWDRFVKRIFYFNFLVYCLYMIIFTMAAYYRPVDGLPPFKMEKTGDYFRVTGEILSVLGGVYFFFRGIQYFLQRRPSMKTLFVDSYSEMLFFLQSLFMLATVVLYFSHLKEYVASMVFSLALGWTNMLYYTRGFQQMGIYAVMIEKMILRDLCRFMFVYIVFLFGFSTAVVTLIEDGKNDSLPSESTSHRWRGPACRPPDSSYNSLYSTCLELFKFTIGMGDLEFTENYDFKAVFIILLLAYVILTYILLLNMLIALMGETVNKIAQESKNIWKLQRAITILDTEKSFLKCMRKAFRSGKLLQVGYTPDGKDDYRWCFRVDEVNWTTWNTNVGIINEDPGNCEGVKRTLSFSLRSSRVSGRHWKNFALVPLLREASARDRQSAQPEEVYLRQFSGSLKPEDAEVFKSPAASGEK
Summary of the method: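 TRPV1-expressing cells loaded with Fluo-8 calcium dye; compounds added and calcium influx read kinetically for 3 min (agonist phase), then capsaicin at EC20 added and read 2 min more for enhancement. Fluorescence ex 480/em 520 nm.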

[14] = target: Thyrotropin receptor (Homo sapiens) (UniProt P16473); assay: qHTS Assay for Antagonists of the Thyroid Stimulating Hormone Receptor (AID 488980); also: 0% is about no effect
Chain of Thyrotropin receptor (Homo sapiens) (P16473 whole entry, looked up): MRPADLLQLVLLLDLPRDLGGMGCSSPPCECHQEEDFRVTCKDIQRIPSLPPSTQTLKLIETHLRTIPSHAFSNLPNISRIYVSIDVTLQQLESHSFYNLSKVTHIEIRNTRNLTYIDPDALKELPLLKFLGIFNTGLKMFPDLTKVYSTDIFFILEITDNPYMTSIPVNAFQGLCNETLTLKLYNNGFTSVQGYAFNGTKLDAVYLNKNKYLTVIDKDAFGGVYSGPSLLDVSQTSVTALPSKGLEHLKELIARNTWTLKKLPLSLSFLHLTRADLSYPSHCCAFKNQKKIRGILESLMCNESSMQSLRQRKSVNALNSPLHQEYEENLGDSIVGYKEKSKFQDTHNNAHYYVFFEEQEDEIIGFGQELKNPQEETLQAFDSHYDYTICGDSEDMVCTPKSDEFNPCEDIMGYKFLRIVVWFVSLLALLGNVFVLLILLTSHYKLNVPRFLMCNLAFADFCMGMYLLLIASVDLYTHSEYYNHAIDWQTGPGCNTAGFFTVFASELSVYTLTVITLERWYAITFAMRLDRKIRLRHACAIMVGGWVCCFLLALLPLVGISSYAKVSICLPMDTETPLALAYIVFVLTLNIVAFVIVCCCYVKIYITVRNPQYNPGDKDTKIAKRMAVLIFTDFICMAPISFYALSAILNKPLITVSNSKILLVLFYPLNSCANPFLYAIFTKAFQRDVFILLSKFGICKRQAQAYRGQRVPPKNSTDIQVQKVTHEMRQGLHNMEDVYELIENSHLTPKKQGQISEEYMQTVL
Summary of the method: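 Inhibition of TSH-stimulated cAMP accumulation was quantified by homogeneous time-resolved FRET in TSHR-transfected HEK293 cells. Agonist: TSH, 4 nM final (EC80).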

[15] = target: Thyrotropin-releasing hormone receptor (Homo sapiens) (UniProt P34981); assay: qHTS for Small Molecule Agonists and Allosteric Enhancers of Human TRH Receptor: Validation Screen for Agonists (AID 493127;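 active = calcium activation more than 3 SD above the typical response in the agonist read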;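 also: intracellular calcium rise by fluo-8 fluorescence before TRH EC20 addition; 0% is about no effect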); settings: TRH receptor agonist cell assay; at 2 µM; stronger effect = higher value
Chain of Thyrotropin-releasing hormone receptor (Homo sapiens) (P34981 whole entry, looked up): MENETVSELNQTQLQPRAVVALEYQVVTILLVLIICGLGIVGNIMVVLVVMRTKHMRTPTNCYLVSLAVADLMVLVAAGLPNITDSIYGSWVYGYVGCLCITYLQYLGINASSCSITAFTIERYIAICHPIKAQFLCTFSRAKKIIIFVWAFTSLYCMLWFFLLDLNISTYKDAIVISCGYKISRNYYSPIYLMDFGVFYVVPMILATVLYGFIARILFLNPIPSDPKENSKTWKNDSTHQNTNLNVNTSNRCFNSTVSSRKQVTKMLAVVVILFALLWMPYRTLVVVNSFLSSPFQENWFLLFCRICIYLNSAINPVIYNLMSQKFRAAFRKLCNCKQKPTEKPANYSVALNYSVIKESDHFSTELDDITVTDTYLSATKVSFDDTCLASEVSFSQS
Summary of the method: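 Compounds are added by online pintool to dye-loaded TRHR cells while fluorescence is recorded every second. A rise in calcium signal during the agonist read marks activation; a later 10 nM TRH addition (EC20) serves the separate enhancer mode.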

[16] = target: Galactokinase (Homo sapiens) (UniProt P51570); assay: qHTS Validation Assay for Inhibitors of Human Galactokinase (GALK) (AID 493189); also: 0% is about no effect
Chain of Galactokinase (Homo sapiens) (P51570 whole entry, looked up): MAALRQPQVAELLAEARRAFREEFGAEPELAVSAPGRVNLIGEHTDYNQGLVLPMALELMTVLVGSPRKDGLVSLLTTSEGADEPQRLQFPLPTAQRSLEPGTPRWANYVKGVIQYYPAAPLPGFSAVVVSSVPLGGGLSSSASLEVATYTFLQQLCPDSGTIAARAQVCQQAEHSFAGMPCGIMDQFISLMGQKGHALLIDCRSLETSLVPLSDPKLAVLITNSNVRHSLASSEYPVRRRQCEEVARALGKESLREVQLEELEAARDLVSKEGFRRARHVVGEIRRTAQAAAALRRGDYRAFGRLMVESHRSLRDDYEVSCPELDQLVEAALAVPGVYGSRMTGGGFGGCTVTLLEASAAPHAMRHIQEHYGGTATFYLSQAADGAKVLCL
Summary of the method: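 Enzyme activity is inferred from ATP consumption: human GALK phosphorylates galactose (100 uM) using 35 uM ATP for 1 h at room temperature, and luciferase-based Kinase-Glo Plus reports unconsumed ATP.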

[17] = target: Voltage-gated inwardly rectifying potassium channel KCNH2 (Homo sapiens) (UniProt Q12809); assay: qHTS Assay for Small Molecule Inhibitors of the Human hERG Channel Activity (AID 588834);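 also: top concentration of the series differs between compounds; % is scaled to controls: 0 for no effect and ±100 for the full control effect; lower thallium flux fluorescence means stronger hERG block; nearly all actives have a fitted effect of over 50% in size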
Chain of Voltage-gated inwardly rectifying potassium channel KCNH2 (Homo sapiens) (Q12809 whole entry, looked up): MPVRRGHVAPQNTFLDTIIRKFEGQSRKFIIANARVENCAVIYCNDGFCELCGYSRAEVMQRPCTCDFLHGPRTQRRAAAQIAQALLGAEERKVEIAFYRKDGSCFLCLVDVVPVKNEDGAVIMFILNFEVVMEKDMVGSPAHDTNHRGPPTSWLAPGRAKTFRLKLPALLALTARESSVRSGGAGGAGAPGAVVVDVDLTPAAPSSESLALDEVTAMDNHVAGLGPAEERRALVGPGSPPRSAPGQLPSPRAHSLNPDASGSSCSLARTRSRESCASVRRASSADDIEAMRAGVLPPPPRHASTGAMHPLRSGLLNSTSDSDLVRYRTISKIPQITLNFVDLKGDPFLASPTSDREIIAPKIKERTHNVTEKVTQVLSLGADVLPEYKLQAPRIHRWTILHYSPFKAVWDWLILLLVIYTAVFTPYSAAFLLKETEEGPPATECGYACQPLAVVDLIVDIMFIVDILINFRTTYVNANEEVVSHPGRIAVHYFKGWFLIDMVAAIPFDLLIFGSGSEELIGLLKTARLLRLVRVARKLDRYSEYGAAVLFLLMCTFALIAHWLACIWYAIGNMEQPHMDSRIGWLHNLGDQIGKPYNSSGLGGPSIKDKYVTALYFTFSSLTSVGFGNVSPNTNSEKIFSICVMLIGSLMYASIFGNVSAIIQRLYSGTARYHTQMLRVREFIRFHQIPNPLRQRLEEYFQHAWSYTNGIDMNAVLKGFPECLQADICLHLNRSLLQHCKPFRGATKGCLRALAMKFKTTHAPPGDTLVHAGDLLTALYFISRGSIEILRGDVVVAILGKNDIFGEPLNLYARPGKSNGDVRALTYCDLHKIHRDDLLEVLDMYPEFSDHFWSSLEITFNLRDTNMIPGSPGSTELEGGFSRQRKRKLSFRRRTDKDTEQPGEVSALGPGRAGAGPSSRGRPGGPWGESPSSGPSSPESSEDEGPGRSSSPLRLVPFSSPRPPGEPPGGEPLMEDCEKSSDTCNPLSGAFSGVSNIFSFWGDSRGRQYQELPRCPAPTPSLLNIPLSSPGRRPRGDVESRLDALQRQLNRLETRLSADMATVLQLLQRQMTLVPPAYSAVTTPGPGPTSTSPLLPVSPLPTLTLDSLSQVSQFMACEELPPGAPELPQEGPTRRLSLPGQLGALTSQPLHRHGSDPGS
Summary of the method: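 Homogeneous FluxOR thallium flux assay using hERG-expressing U2OS cells (BacMam). Compound treatment about 10 minutes preceded stimulation; reduced fluorescence taken as channel block.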

[18] = qHTS drug screen for cell cycle checkpoint inhibitors in PARPi-resistant BRCA-mutant ovarian cancer cell lines. (AID 1963452; calls by dose curve); settings: PEO1/OlaR viability, CellTiter-Glo luminescence, 96 h, stronger effect = lower value
Summary of the method: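 PEO1, PEO4 and PEO1/OlaR ovarian cancer cells, 600 per well, exposed 96 h at 37C to a dilution series. Viability read by CellTiter-Glo luminescence, normalized to DMSO and empty wells; activity summarized as Z-AUC.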

[19] = qHTS assay to identify inhibitors of the type 1 interferon - major histocompatibility complex class I in skeletal muscle: Counter screen cell viability and HiBit confirmation (AID 1347412); settings: iHSKM muscle cells + IFN-b, HiBiT or CellTiter-Glo, 24 h; Viability; at 45.9 µM (top of the series); also: % is scaled to controls: 0 for no effect and ±100 for the full control effect; nearly all actives have a fitted effect of over 60% in size
Summary of the method: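 Human myoblast knock-in line, 4.0 ng/ml IFN-beta stimulation, 24 h compound treatment. Endpoints: HiBiT lytic luminescence (HLA-B level) and CellTiter Glo (ATP). Dosing 12 concentrations, 3-fold steps, 46 uM highest final.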

[20] = qHTS Assay for Lipid Storage Modulators (AID 1519; calls by dose curve; as to activity change, negative = inhibition: % is scaled to controls: 0 for no effect and ±100 for the full control effect); settings: Drosophila S3 cells, BODIPY lipid droplet/cell ratio, laser cytometry, cells loaded with oleic acid; for activity change, negative = inhibition: at 57.5 µM (top of the series)
Summary of the method: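 Cells seeded at 5,000 per well were treated with compounds over a concentration series and loaded with oleic acid (400 uM, as added). Lipid droplet fluorescence (488 nm excitation, 500-530 nm channel) was read by laser-scanning cytometry and normalized to 20 uM Triacsin C.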

[21] = measured here: PEO1 parental Z-AUC
[22] = measured here: cell count channel max response
[23] = measured here: lipid channel max response

COc1cc(=O)n(C)c2c(OCC(O)C(C)(C)O)cccc12 (stereo not given)
inactive: outcome [1] | Potency [2] | Potency [3] | outcome [4] | Potency [5] | Potency [6] | outcome [7] | Potency [8] | outcome [9] | Potency [10] | Potency [11] | Potency [12] | outcome [13] | outcome [14] | activation [15] 0.812% | outcome [16] | Potency [17]

COC1CC(C(=O)c2ccc3c(N)ncc(-c4ccc(-c5cnn(C)c5)cc4)c3n2)C1 (stereo not given)
-1.16: Z-AUC [18, 21]
-1.1: Z-AUC ([18]; measured here: PEO4 Z-AUC)
inactive: Z-AUC [18] -1.33 | activity change, negative = inhibition [19] 4.77%

COc1cc(N2CCN(C)CC2)ccc1Nc1ncc2c(n1)N(C)c1ccccc1C(=O)N2C
inactive: Z-AUC [18] -0.347 | activity change, negative = inhibition [19] 22.1%
0.0513: Z-AUC [18, 21]
-0.152: Z-AUC ([18]; measured here: PEO4 Z-AUC)

Nc1nc(Nc2ccccc2)nc2c1ncn2[C@@H]1O[C@H](CO)[C@H](O)[C@H]1O
-24.2%: max response [20, 23]
-25.4%: max response [20, 22]
inactive: outcome [1] | activity change, negative = inhibition [20] -0.104% | Potency [2] | Potency [3] | outcome [4] | outcome [7] | Potency [8] | outcome [9] | Potency [10] | Potency [11] | Potency [12] | outcome [13] | outcome [14] | activation [15] 0.938% | outcome [16] | Potency [17]

CN=C(N)NCCCC(N)C(=O)O (stereo not given)
-19.4%: max response [20, 23]
inactive: outcome [1] | activity change, negative = inhibition [20] 0.52% | Potency [2] | Potency [3] | outcome [4] | Potency [5] | Potency [6] | outcome [7] | Potency [8] | outcome [9] | Potency [10] | Potency [11] | Potency [12] | outcome [13] | outcome [14] | activation [15] 0.812% | outcome [16]
-20%: max response [20, 22]

Cc1c(C(=O)Nc2ccc(Oc3ccnc4[nH]cc(-c5ccccc5)c34)c(F)c2)c(=O)n(-c2ccc(F)cc2)n1C
0.513: Z-AUC ([18]; measured here: PEO4 Z-AUC)
0.825: Z-AUC [18, 21]
inactive: Z-AUC [18] 0.886 | activity change, negative = inhibition [19] -7.02%

N.N.N.N.N.N.N.N.N.N.N.N.N.N.O.O.[Cl-].[Cl-].[Cl-].[Cl-].[Cl-].[Cl-].[Ru].[Ru].[Ru]
active: Potency [2] 35.5 µM | Potency [3] 20 µM | Potency [8] 4.47 µM
45.1%: max response [20, 23]
inactive: outcome [1] | activity change, negative = inhibition [20] 3.46% | outcome [9] | Potency [10] | Potency [11] | outcome [13] | activation [15] 1.06% | outcome [16] | Potency [17]
40.4%: max response [20, 22]

Source: PubChem BioAssay (NCATS)
